This passage reports binding signal results from publication PMC6212790, “How bacterial xenogeneic silencer rok distinguishes foreign from self DNA in its resident genome”.

Whole data set: some 33,000 sequences, median “e-score” near -0.038, cut for the highest 2% near 0.33. The list comes from a sample in which the highest values are over-represented; it also holds similar and randomly drawn sequences.

The experiment addresses T1, GST-Rok-C97-191 (Bacillus subtilis subsp. subtilis str. …, UniProt O34857 97-191).
T1 sequence: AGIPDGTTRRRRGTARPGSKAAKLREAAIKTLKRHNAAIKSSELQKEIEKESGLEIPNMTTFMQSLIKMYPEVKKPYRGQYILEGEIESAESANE
The experiment can be described thus: protein binding microarray; Rok is a gene silencer of Bacillus subtilis; high values mean tight binding. As to conditions: protein: recombinant; tags: GST (pTH5325, pDEST15-Magic modified); dsDNA, one strand shown. Put shortly:
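Every oligonucleotide joins a 25-mer constant primer to a 35-mer variable part drawn from a de Bruijn sequence of order 10, so each non-palindromic 8-mer appears at least 32 times and each palindromic 8-mer 16 times. The preference for every 8-mer is reported as a unitless, rank-based enrichment score (E-score). This score spans 0.5 for the most favored 8-mer to −0.5 for the most disfavored.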
ACTACTTC: the binding signal worked out at 0.226 E-score.
Turning to GGCATACC, the binding signal was 0.00482 E-score.
As for GGGTAGTA, the binding signal is 0.3 E-score.
In the case of CGTAGGCA it was -0.0837 E-score; in that of GAGATAGA, 0.15 E-score.
As to GACTAGTA, the binding signal stood at 0.368 E-score.
In the case of AACTAAAT it was 0.379 E-score; in that of ACTCCAAA, -0.0283 E-score.
In the case of CCTAATCC it was 0.0562 E-score; in that of TAGTAATA, 0.403 E-score; in that of CGGAGACG, -0.133 E-score.
The same measure for AAATTTGT: 0.33 E-score.
AATTTACC: the binding signal was found to be 0.345 E-score.
Take CATTTATA: the binding signal came out at 0.354 E-score.
As to CTAAGATA, the binding signal was 0.213 E-score.
The same measure for GATTGCTA: 0.18 E-score; for GCAACTAC: 0.239 E-score.
In the case of AATTACTG it was 0.253 E-score.
Regarding GATAATAA, the binding signal is 0.174 E-score.
Regarding ATTAACTA, the binding signal amounted to 0.367 E-score.
Take CGTTCCGA: the binding signal was found to be -0.149 E-score.
With AGTCAGCA, the binding signal is -0.0559 E-score.
In the case of ATGCTGAC it was -0.0948 E-score; in that of AGTATCTG, 0.198 E-score.
In the case of GTACCATA it was 0.362 E-score; in that of AATAATAT, 0.321 E-score; in that of ATAGTACC, 0.254 E-score.
In the case of CTTCGAAC it was -0.152 E-score.
On to TCGAGGCA, for which the binding signal came out at 0.00484 E-score.
As to GGGACAAA, the binding signal was determined as -0.132 E-score.
The same measure for CGTAGTTA: 0.199 E-score; for CCGTACTA: 0.201 E-score; for AACGTGGA: 0.103 E-score.
On to TATTTAGA, for which the binding signal was 0.0799 E-score.
The same measure for AACTAGCC: 0.107 E-score; for AGCGCAAG: -0.0906 E-score; for GGAAAATA: 0.331 E-score.
In the case of AACTAGTC, the binding signal is 0.0892 E-score.
The same measure for AGTAATCG: 0.0918 E-score; for CAGAGAGA: -0.071 E-score.
In the case of ACGTGGGG it was -0.173 E-score; in that of GTGCGGGA, -0.196 E-score; in that of ACTAAGCA, 0.0291 E-score.
In the case of CATGCCCC it was -0.186 E-score; in that of AGTGGTAG, 0.378 E-score; in that of AAACTAGA, 0.354 E-score.
As for ACTAGTTG, the binding signal was 0.313 E-score.
In the case of ATAGTACG it was 0.248 E-score.
The same measure for AGATATCT: 0.355 E-score; for AAACTATA: 0.398 E-score; for AAATTTAG: 0.242 E-score.
As to TCAATTAA, the binding signal was 0.161 E-score.
For the sequence CATATTGC, the binding signal was 0.0992 E-score.
The same measure for ACGACCGT: 0.00992 E-score; for AGCTACAC: 0.169 E-score.
In the case of AGGACTAG it was -0.0267 E-score.
Turning to GGTTTGGA, the binding signal was -0.0233 E-score.
In the case of AATTTACG it was 0.338 E-score; in that of ACCCTTAT, 0.126 E-score.
As for AATAGTAG, the binding signal turned out to be 0.475 E-score.
The same measure for GTATACCA: 0.267 E-score; for CTCGCATC: -0.126 E-score.
The same measure for ACGTATAA: 0.268 E-score; for CTAAGACC: -0.137 E-score; for CATATTAC: 0.22 E-score.
Regarding GCTAGGTA, the binding signal is 0.145 E-score.
The same measure for AAAGCCAT: -0.088 E-score.
In the case of ATTATGTA it was 0.354 E-score; in that of CTGGTATA, 0.205 E-score; in that of ATGTTTAC, 0.00161 E-score.
For the sequence AACTACTA, the binding signal worked out at 0.465 E-score.
The same measure for ATATAGCA: 0.3 E-score; for TTAATTAA: 0.346 E-score.
In the case of ATGACCTG it was -0.0486 E-score; in that of AATAGTAA, 0.338 E-score.
In the case of CCAAACTC it was -0.0249 E-score; in that of ACTAGTCG, 0.181 E-score.
Turning to TGCTAGAA, the binding signal was 0.364 E-score.
In the case of AGGCCTAG it was 0.0496 E-score; in that of CTGGTAGC, -0.00597 E-score.
In the case of AAGACCAA it was -0.0146 E-score.
In the case of ATGAATCA it was -0.0987 E-score.
Turning to GACAGGCA, the binding signal is -0.106 E-score.
For the sequence AATATGTA, the binding signal stood at 0.375 E-score.
The same measure for CATTCTAC: 0.384 E-score.
In the case of ACACAACT it was 0.0324 E-score; in that of CGCGCTAC, -0.0357 E-score; in that of CAATAATA, 0.312 E-score.
Consider TAGTAGGA, for which the binding signal is 0.252 E-score.
In the case of CCTAGATA it was 0.0777 E-score.
For AGTAAAAT, the binding signal turned out to be 0.329 E-score.
In the case of TAAAAATA it was 0.351 E-score; in that of ATATTCTC, 0.327 E-score.
In the case of CTAAGTAG it was 0.275 E-score.
The same measure for ACAACGAG: -0.0859 E-score; for CCTACCAG: 0.0329 E-score; for ACAATGGA: -0.0232 E-score.
As to ATCTGTAG, the binding signal was found to be 0.37 E-score.
For CATCTACG, the binding signal is -0.0119 E-score.
The same measure for ATCCGTCC: -0.186 E-score; for ATATATTG: 0.419 E-score; for ACATAGAC: 0.0775 E-score.
In the case of ATGCAGTC it was -0.0482 E-score; in that of GATGCATA, 0.176 E-score; in that of GCAAACAA, -0.173 E-score.
Regarding CCAGGTCA, the binding signal is -0.0861 E-score.
In the case of GTTGAAAA it was -0.013 E-score; in that of ATATTTTA, 0.384 E-score; in that of AATTATAT, 0.398 E-score.
In the case of CGTTATCA it was 0.165 E-score.
The same measure for AAGTTCCA: -0.0431 E-score; for AGCGACCT: 0.06 E-score.
For the sequence ACTAGTCT, the binding signal was 0.215 E-score.
The same measure for AATTTCGC: 0.151 E-score; for CTGCAACA: 0.0545 E-score; for CCTTAGAC: -0.116 E-score.
CATATACA: the binding signal is 0.22 E-score.
In the case of AATCAGAC it was -0.0483 E-score; in that of CATCTATC, 0.201 E-score; in that of GAGATATC, 0.182 E-score.
The same measure for AGTAGGTA: 0.4 E-score.
Consider CATGTAGA, for which the binding signal was determined as 0.327 E-score.
TTATATAA: the binding signal came to 0.384 E-score.
In the case of GCTACGGA it was -0.0221 E-score; in that of GCATCCGC, -0.147 E-score.
In the case of CTAGATAC it was 0.204 E-score; in that of CATGGAAA, 0.0212 E-score; in that of CAGGAATG, -0.083 E-score.
The same measure for TACGACAA: 0.151 E-score.
Regarding ATAAATAA, the binding signal was 0.269 E-score.
With GGTAAAAA, the binding signal was 0.379 E-score.
With ATTAAACG, the binding signal is 0.0877 E-score.
The same measure for GACCTAGC: -0.0362 E-score.
Turning to GCTATCTA, the binding signal is 0.333 E-score.
In the case of GATATTTA it was 0.328 E-score; in that of AGCAGTCA, 0.0635 E-score.
The same measure for GCATATAC: 0.18 E-score.
In the case of GGCTATCA it was -0.0497 E-score; in that of AATTACAG, 0.249 E-score.
On to ATATTATC, for which the binding signal was 0.245 E-score.
For GAACTAGA, the binding signal amounted to 0.335 E-score.
The same measure for CTGTAATA: 0.334 E-score.
For GTTTTGCA, the binding signal was 0.0567 E-score.
In the case of AAAAAATG, the binding signal was found to be -0.032 E-score.
The same measure for GTAATTGA: 0.0917 E-score; for TACGTTCA: 0.085 E-score.
Regarding AAAGTTCG, the binding signal is 0.0847 E-score.
ACAAAAAA: the binding signal is 0.136 E-score.
In the case of TCGATCAA it was 0.27 E-score.
The same measure for GCATGTAC: 0.163 E-score.
For the sequence AGTCGTAC, the binding signal is 0.108 E-score.
Consider CAATATTC, for which the binding signal came to 0.186 E-score.
In the case of GGAAGTCA it was -0.092 E-score.
In the case of GAAGAAAC it was 0.108 E-score.
In the case of AAATCTGC, the binding signal was -0.0413 E-score.
In the case of ATTTACTG it was 0.319 E-score; in that of AACTAATT, 0.344 E-score; in that of ACACTAGT, 0.257 E-score.
The same measure for AAAGTCTC: 0.0451 E-score; for AAACCTTC: 0.0022 E-score; for GCAGAAAC: -0.0283 E-score.
As to AGAGTAGA, the binding signal is 0.143 E-score.
Take AAAAGTAC: the binding signal worked out at 0.279 E-score.
For ATTCTTGC, the binding signal was 0.103 E-score.
With CATAGTTC, the binding signal is 0.168 E-score.
With CGATCAAG, the binding signal is -0.0651 E-score.
Regarding GCTCGGTA, the binding signal was 0.0228 E-score.
As to CGTTTCAG, the binding signal is -0.0327 E-score.
Consider TGCCAACA, for which the binding signal is 0.0271 E-score.
On to CGTGTAAC, for which the binding signal is 0.0552 E-score.
Turning to ATACCATA, the binding signal worked out at 0.267 E-score.
Turning to ACTATATG, the binding signal is 0.283 E-score.
In the case of AACACAAA it was 0.135 E-score; in that of ATGATAGC, 0.15 E-score.
Regarding GAGGAACA, the binding signal was -0.114 E-score.
